# This excerpt belongs to a sample that is enriched for hits.
# Pf Dd2 growth – blocks in vitro growth of P. falciparum Dd2; P. falciparum Dd2 growth, SYBR Green, 72 h; Potency, µM (top dose mostly 28.9 µM), for the others: top-dose activity, negative = inhibition, hits mostly inhibitors; 120,000 tested, 4.3% active; AID 1347417; active means well fitted inhibition curve with a large enough effect;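 further: plate controls were DMSO vehicle for no effect and reference drug for full effect; nearly all actives have a fitted effect of over 65% in size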
#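 Readout: SYBR Green fluorescence, 485 nm excitation, 535 nm emission, after ~16 h lysis at 37C. Before that, Dd2-infected red cells (2.5% hematocrit) grew 72 h with compound, 29 uM top final concentration.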
# Numbers without * were called inactive; i = inactive; [ ] = another dose, or the depositor's remark. Potency means the concentration at half of the fitted maximal effect.
SMILES,Pf Dd2 growth
COc1ccc(NC(=O)c2nc(-c3ccc(C)cc3)n3c2CCCCC3)c(OC)c1,2.8%
COc1ccc(C(=O)N2CCCC3(CCC(=O)N(Cc4ccncc4)C3)C2)o1 (configuration not stated),-12.5%
COc1ccc(N2CCN(C(=O)c3cn(CC(C)C)c(=O)c4c3c3ccccc3n4C)CC2)cc1,10µM*
CC1=C[C@@H](CNC(=O)C(C)C)[C@H](C(C)C)C[C@H]1Cc1nc2ncccc2[nH]1,-2.6%[44.1 µM]
COc1ccc(CN2C=C(C(=O)OCc3noc(-c4ccc(C)cc4)n3)C(C)=NS2(=O)=O)cc1,11.2µM*
O=S(=O)(c1ccccc1)N1CCC(Cc2nncn2-c2ccccc2)C1 (configuration not stated),i
COc1ccc(NC(=O)c2c(NC(=O)c3cccc(C)c3)sc3c2CCC3)cc1,-10.4%
CC(=O)NCC(=O)N1Cc2ccccc2CC2(CCN(Cc3ccccc3)C2)C1 (configuration not stated),-17.7%
O=C1CC(c2ccccc2)N(C(=O)CNS(=O)(=O)c2cccnc2)CCCCCCN1 (configuration not stated),i
Cc1ccc(C)c(N2CCN(CCCNC(=O)Cn3c(-c4cccs4)cc4ccccc43)CC2)c1,7.94µM*
O=C(Cn1nc2n(c1=O)CCCCC2)Nc1ccc(F)cc1,17.8%
Cc1c(F)cccc1NC(=O)N1CCC(n2cnnc2C2CC2)C1 (configuration not stated),-21.5%
O=C(NCCn1cccc1-c1nc(-c2ccc3c(c2)OCO3)no1)c1ccc2c(c1)OCO2,12.6µM*
CCn1ccnc1CNc1ccc(-c2nc(-c3ccccc3C)no2)cn1,-23.2%
CO[C@H]1[C@H](NC(=O)c2ccccc2)c2ccccc2C12CCNCC2,-14.3%
CC(C)NC(=O)N1Cc2[nH]cnc2C[C@H]1c1nc(-c2ccccc2)no1,i
Cc1ccc(-c2nnc3ccc(Nc4cccc(N(C)C)c4)nn23)nc1,-7.4%[44.1 µM]
CCOc1ccc(C(=O)NC2CCN(c3cc(-c4ccccc4)[nH]n3)CC2)cc1,-4.9%
Cc1ccc(Cn2c(C(=O)NCc3ccccc3Cl)cc3sccc32)cc1,11.2µM*
Cc1nnc2n1CCC(N(C)C(=O)CCc1c[nH]c3ccccc13)CC2 (configuration not stated),i
Cc1ccc(S(=O)(=O)N2CC[C@H](c3n[nH]c(C)n3)[C@H](NC(=O)CN(C)C)C2)cc1,-23.0%
Cc1ccc(S(=O)(=O)NC[C@H]2O[C@@H](CC(=O)N3CCOCC3)[C@H](O)[C@@H]2O)cc1,7.5%[44.1 µM]
Cc1nnc(N2CCC(C(=O)NC3CCC(C)CC3)CC2)c2nn(-c3ccc(Cl)cc3)c(C)c12 (configuration not stated),3.2%
O=C(NCC1CCCN(S(=O)(=O)c2ccc3c(c2)OCCO3)C1)c1cccs1 (configuration not stated),-13.5%
O=c1[nH]c(N2CCOCC2)nc2c1CCN(Cc1ccc(Cl)cc1F)CC2,0.316µM*
SMILES,Pf Dd2 growth
CCOC(=O)c1ccc(N2C(=O)c3n[nH]c(-c4cccs4)c3C2c2ccc(C(C)C)cc2)cc1 (configuration not stated),-2.1%
COc1ccc(C2CC(=O)c3c([nH]c(C(=O)OC4CCC(C)CC4)c3C)C2)cc1OC (configuration not stated),-16.1%
CC(C)c1nc2c(c(-c3ccc(Cl)cc3)n1)CCN(Cc1cccc3ccccc13)CC2,11.2µM*
COc1ccc(S(=O)(=O)N2CC[C@H](CNC(C)=O)[C@H](N(C)C)C2)cc1,-6.8%
COc1ccc(NC(=O)Cn2c(N(C)Cc3ccccc3)nc(C)cc2=O)cc1Cl,-4.1%
O=C1NC2(CCN(Cc3cccnc3)CC2)COc2ccccc21,-13.3%[44.1 µM]
CN1CCN(c2nc3c(c(=O)[nH]2)CCN(Cc2cccnc2)CC3)CC1,37.9%[5.79 µM]
COc1ccc(-c2nc(C)nc3c2CN([S+](=O)([O-])c2cccc(OC)c2)CC3)cc1,-6.6%
Cc1ccccc1OCC(=O)Nc1ccc2nc(SCCOc3ccccc3)sc2c1,-10.2%
CC(C)NC(=O)N1CCC2(CC1)CN(Cc1ccncc1)Cc1ccccc1O2,1.7%
Cc1cc(C)cc(Oc2nc3ccccn3c(=O)c2/C=C(\C#N)c2nc3ccccc3s2)c1,22.5%
CCN(CCCNC(=O)c1cc2c(=O)n(C)c3ccccc3c2s1)c1ccccc1,12.6%[5.79 µM]
CN1CCC2(Cc3ccccc3CN(C(=O)CCC(=O)O)C2)C1 (configuration not stated),-6.9%
COc1cccc(-c2nc(N3CCOCC3)cc3c2CN(Cc2ccccc2)C3=O)c1OC,11.2µM*
OC1(CN2CCC(c3cc(Cc4ccccc4)[nH]n3)CC2)CNCCOC1 (configuration not stated),3.6%
CC(C)n1cnnc1CC1CCCN(C(=O)COc2ccccc2)C1 (configuration not stated),2.2%
CCN1c2cc(C(=O)Nc3ccc(Br)c(C)c3)ccc2C(=O)N2CCCCC21 (configuration not stated),5.62µM*
CS(=O)(=O)N1CCC(OC2CCN(C(=O)Nc3ccccc3Cl)CC2)CC1,34.6%
O=C(Nc1ccc2c(c1)OCCO2)NC1CCN(C(=O)N2CC3CC(C2)[C@H]2CCCC(=O)N2C3)CC1 (some centres not stated),i
CCc1ccc2oc(C(=O)NCC(c3ccc(Cl)cc3)N3CCOCC3)c(C)c2c1 (configuration not stated),11.2µM*
COc1ccc(OC)c(C2CCN(C(=O)c3cc4ccccc4[nH]c3=O)C2)c1 (configuration not stated),-19.6%
CCc1nc2c(c(-c3ccc(O)cc3)n1)CN(Cc1ccc(F)cc1)CC2,-6.6%
COc1ccc(CNC(=O)CSc2ncc3c(n2)-c2ccc(Cl)cc2N(Cc2ccc(F)cc2)S3(=O)=O)cc1OC,11.2µM*
COc1ccc(C(=O)N2CCC3(CC2)CCN(Cc2cccs2)c2ccccc2O3)cc1,-19.3%
CC(C)c1noc(C2CCCN(C(=O)NC3CCCCC3)CCC(=O)NCC2)n1 (configuration not stated),26.6%
SMILES,Pf Dd2 growth
COCC1(CNC(=O)c2nc3ccccc3[nH]2)C[C@@H](O)[C@@H](O)C1 (some centres not stated),9.2%[44.1 µM]
Cc1ccc(C)c(N2CCN(CCCNC(=O)Cn3ncc4c5ccccc5n(C)c4c3=O)CC2)c1,-25.5%
O=C1NCC2(CCN(C(=O)c3cn(CCC4CCCCN4)nn3)CC2)O1 (configuration not stated),-11.3%
COc1ccc(-c2ccccc2NC(=O)C2CCCN2C(=O)C2(C)CC2)cc1 (configuration not stated),-9.9%
CCOc1ccc(NC(=O)Cn2cc(C(=O)c3ccccc3)c(=O)c3cc4c(cc32)OCO4)cc1,-0.7%
OC(c1nc(Nc2ccc(Oc3ccccc3)cc2)n[nH]1)C1CC1 (configuration not stated),-18.9%[44.1 µM]
COc1cccc(NC(=O)C2CCCN(c3ncnc4onc(C)c34)C2)c1 (configuration not stated),-19.7%
Cc1nn(C)c(C)c1CCC(=O)N1CCCC(N(C)C)CC1 (configuration not stated),15.1%
COc1ccc(-c2noc(C(=O)NC3CCC3)c2[C@H](C)O)cc1,-7.7%[44.1 µM]
O=C(CSCc1ccc(F)cc1)N1CCc2c([nH]c3ccccc23)C1c1ccc(Cl)cc1 (configuration not stated),-8.5%
Cc1cnc(C(=O)NC2C[C@H]3CC[C@@H](C2)N3C(=O)c2ccc(Br)o2)cn1 (some centres not stated),i
COc1ccc(NCc2cccn2-c2nnc(N3CCC(C)CC3)s2)c(OC)c1,11.2µM*
COc1cccc(C(=O)N2CCCC(n3cc(-c4nc(C5CC5)no4)nn3)C2)c1 (configuration not stated),-17.0%
